# Bioassay records as filed in PubChem.
# Sfp PPTase inh: inhibitors of Bacillus subtilis Sfp phosphopantetheinyl transferase; Biochemical Sfp PPTase activity, qHTS; AID 1490; 310,000 compounds, 3.5% hits; Q9F4F7; Potency, µM, for the others: largest response in the series, negative = inhibition, usual class: inhibitors;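 note: the enzyme is Sfp with the accession as filed and its product quenches rhodamine fluorescence; 0% = enzyme reaction without inhibitor and -100% = no enzyme wells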
#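 Step 1, compound plus 15 nM Sfp-PPTase, 15 min, room temperature. Step 2, add rhodamine-CoA (5 uM) and BHQ-2-YbbR (12.5 uM). Step 3, read 525/598 nm fluorescence at 0 and 30 min.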
# L3MBTL1 block: inhibitors of human L3MBTL1; Q9Y468; AlphaScreen L3MBTL1–H3K9me1 peptide binding; Potency, µM (top dose mostly 57.1 µM), for inactives: at the top dose activity, negative = inhibition, usual class: inhibitors; 230,000 compounds, 0.66% hits; AID 485360; note: % is set by controls: 0 for no effect and ±100 for the full control effect; nearly all actives have a fitted effect of over 60% in size
#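 Read-out is AlphaScreen signal from streptavidin donor and nickel chelate acceptor beads (10 ug/mL final each) bridging L3MBTL1 (50 nM) and biotinylated K9-monomethylated H3(1-15) peptide (75 nM), after 30 min compound exposure at room temperature.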
# BAZ2B inh: BAZ2B (human) inhibition; 360,000 compounds, 4.4% hits; Potency, µM (series often up to 114 µM), inactives show at the top dose activity change, negative = inhibition, usual class: inhibitors; AlphaScreen BAZ2B-H3K14Ac peptide displacement; note: % is set by controls: 0 for no effect and ±100 for the full control effect; nearly all actives have a fitted effect of over 60% in size
#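 Protein-peptide AlphaScreen: BAZ2B 50 nM, b-H3K14Ac 50 nM, 1x PBS pH 7.4 + 0.01% Tween-20. Preincubation 30 min RT; cpd 30 min RT (top 110 uM); beads 20 min RT, light-protected.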
# HP1b binding inh: inhibitors of HP1-beta chromodomain binding to methylated histone tails; P83916; AlphaScreen HP1-beta / biotin-H3K9me3 peptide binding; 390,000 compounds, 0.56% hits; AID 540317; Potency, µM (top dose mostly 114 µM), for the others: at the highest dose activity change, negative = inhibition, actives largely listed as inhibitors; note: nearly all actives have a fitted effect of over 70% in size
#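 AlphaScreen: HP1-beta (50 nM) preformed 30 min with biotin-H3(1-18)K9me3 peptide (50 nM) in PBS pH 7.4, 0.01% Tween-20. Compound added for 30 min at RT, then streptavidin donor/nickel chelate acceptor beads (10 ug/mL) for 30 min.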
# G9a block: inhibitors of human histone lysine methyltransferase G9a | 350,000 compounds, 8.8% hits | Potency, µM (doses to about 102 µM), for inactives: at the highest dose activity, negative = inhibition, hits mostly inhibitors | Q96KQ7 | G9a H3K9 monomethylation, AlphaScreen, 2 h; note: % is set by controls: 0 for no effect and ±100 for the full control effect; nearly all actives have a fitted effect of over 75% in size
#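 G9a (20 nM) was preincubated 15 min with compound, then reacted 2 h at room temperature with 500 nM biotin-H3K9 peptide and 20 µM SAM. Monomethyl-H3K9 detected by AlphaScreen using anti-H3K9me1 antibody.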
# JMJD2A Tudor inh: JMJD2A Tudor domain (human) inhibition. 390,000 compounds, 4.4% hits. O75164. Potency, µM (titrated, usually from 114 µM), without a hit: at the highest dose activity change, negative = inhibition, most hits filed as inhibitors. AID 504339. AlphaScreen JMJD2A-Tudor / H3K4me3 peptide binding; note: % is set by controls: 0 for no effect and ±100 for the full control effect; nearly all actives have a fitted effect of over 50% in size
# The depositor's hits bear a star; ? = inconclusive; / = not tested or not shown; [ ] = remark or other dose. In the library only some 12% were active in any assay of this set; here they are far more common. Calls come from the whole dose curve; as a rule, active = well fitted curve in the direction sought with a large enough effect; inconclusive = small, poorly fitted or top-dose-only effect, or another doubt; inactive = no such curve, though single readings can be large; an effect the other way counts as inactive or inconclusive. Potency is the fitted concentration of half-maximal effect.
SMILES,Sfp PPTase inh,L3MBTL1 block,BAZ2B inh,HP1b binding inh,G9a block,JMJD2A Tudor inh
COc1ccc(C2CC(=O)n3nc(C45CC6CC(CC(C6)C4)C5)nc3S2)cc1OC (stereo unspecified),0.7%,5.6%,-10.2%,4.2%,11.2µM*,-7.4%
Cc1onc(-c2ccccc2)c1-c1nnc(COC(=O)c2ccc(O)cc2)o1,/,-7.7%,?,29.1%,1.0%[0.501 µM],-17.0%
C/C=C/C1=Cc2ccccc2C(CC(=O)OC)N1C(=O)OC (stereo unspecified),8.8%,/,/,/,/,/
CC(=O)OCC1OC(C#CCCc2ccccc2)C=CC1OC(C)=O (stereo unspecified),5.2%,/,/,/,/,/
Cc1ccc(S(=O)(=O)NNC(=O)c2snnc2C)cc1,?,/,1.6%,8.5%,10µM*,79.4µM*
N=C(c1cccc([N+](=O)[O-])c1)N1CCCCCC1,16.4%,11.5%,0.6%,43.2%,15.0%,-8.7%
O=C(/C=C/c1ccc(Cl)cc1Cl)N1CCN(c2ccccc2[N+](=O)[O-])CC1,-20.1%,?,?,?,39.8µM*,?
CN(C/C=C/c1ccccc1[N+](=O)[O-])Cc1ccccc1,-11.3%,-7.0%[2.29 µM],56.2µM*,?,-8.5%[0.501 µM],28.2µM*
COc1ccc(Cc2nnc(NC(=O)C3CCN(C(=O)c4ccco4)CC3)s2)cc1,-2.8%,/,-2.9%,-13.8%,79.4µM*,-17.3%
Cc1ccc(-c2csc(N3CCN(CCCn4c(-c5ccncc5)nc5ccccc54)CC3)n2)cc1,-21.9%,-28.4%,?,?,50.1µM*,?
COc1cccc(CN2CCNC(=O)C2CC(=O)NCCOc2cccnc2)c1 (stereo unspecified),-8.1%,1.7%,-11.7%,35.0%,/,-14.1%
O=C1N=C(N2CCN(c3cccc4ccccc34)CC2)S/C1=C/c1cccs1,-3.0%,-11.6%,-4.9%,-16.7%,-28.7%[12.7 µM],-26.1%
Cn1cnnc1SCC(=O)c1cc2ccccc2oc1=O,-75.2%,-5.4%,?,-18.3%,?,89.1µM*
COC(=O)c1cc2oc3ccccc3c2n1Cc1nc(-c2ccc(Cl)cc2)oc1C,/,/,1.6%,39.4%,0.6%[59 µM],-13.1%
CCc1nc(N2CCN(Cc3ccc4c(c3)OCO4)CC2)c2oc3ccccc3c2n1,35.5µM*,-10.1%,70.8µM*,?,?,?
Cc1ccc(NC(=O)CN(C)S(=O)(=O)c2ccc3nc(C)sc3c2)c(C)c1,/,/,5.2%,40.4%,13.0%[59 µM],4.4%
CCOC(=O)c1c(N)sc2c1CCCC2,?,-12.8%,?,-19.5%,?,?
Cc1cc2c(s1)c1cnn(Cc3ccc(Cl)c(Cl)c3)c(=O)c1n2C,/,/,/,/,/,-30.1%
Oc1ccc(/C=N/N(Cc2ccccc2)c2ccccc2)c(O)c1O,56.2µM*,/,28.2µM*,?,28.2µM*,56.2µM*
O=C(O)c1cccc(N2C(=O)C3C4C=CC(C4=C(c4ccccc4)c4ccccc4)C3C2=O)c1 (stereo unspecified),35.5µM*,?,56.2µM*,-24.9%,28.2µM*,-1.5%[11.4 µM]
O=[N+]([O-])c1ccccc1N=Nc1ccc(O)cc1,/,/,/,?,/,50.1µM*
N#Cc1cccc(NC(=O)N2CC[C@@]3(CCCN(C(=O)c4cnccn4)C3)C2)c1,17.4%,/,/,/,5.5%[12.7 µM],/
N=c1c2c(-c3ccccc3)c(-c3ccccc3)n(Cc3ccco3)c2ncn1Cc1ccco1,35.5µM*,-26.7%,25.1µM*,?,?,50.1µM*
COc1ccc(NC(=O)Cc2ccc(Cl)c(Cl)c2)cn1,7.8%,/,?,14.5%,1.7%,-1.4%
O=C(CCNc1cccc(F)c1)c1cccc([N+](=O)[O-])c1,20.1%,-1.2%,35.5µM*,-38.1%,7.08µM*,?
SMILES,Sfp PPTase inh,L3MBTL1 block,BAZ2B inh,HP1b binding inh,G9a block,JMJD2A Tudor inh
Cn1c(SCC(=O)Nc2ccc(Br)cn2)nnc1C1CC1,15.9%,/,?,15.1%,-4.2%,-31.1%
Cc1ccc(-c2nc3c(c(=O)c4ccccc4n3C)c(=O)n2Cc2ccco2)cc1,3.98µM*,1.0%,-29.5%,7.1%,/,-32.0%
Cc1nc(N2CCCCC2)sc1C(=O)c1cccc([N+](=O)[O-])c1,7.1%,-3.3%,39.8µM*,?,?,?
COC(=O)c1cc2sc(C)cc2n1Cc1nc(-c2ccc(C)cc2)oc1C,/,/,-5.1%,29.1%,-8.9%[59 µM],-12.4%
Cc1ccccc1Nc1nnc(SCC(=O)c2c(N)n(C3CC3)c(=O)[nH]c2=O)s1,/,8.0%,11.5%,24.5%,10µM*,-9.0%
O=C1NC(C(=O)O)=CC(c2ccc([N+](=O)[O-])cc2)N1 (stereo unspecified),8.91µM*,-16.4%,?,11.1%[57 µM],8.91µM*,17.8µM*
CN(C)c1cccc(NC(=O)CCc2ccccc2)c1,0.7%,-1.0%[11.4 µM],?,?,3.16µM*,11.6%[11.4 µM]
COc1ccc(N2CCN(c3nc(NCCO)nc(N4CCOCC4)n3)CC2)cc1,9.0%,-2.9%,?,-15.8%,?,-31.3%
COc1cc(OC)c(NC(=O)N2CCc3cc(S(=O)(=O)N4CCC(C)CC4)ccc32)cc1Cl,/,/,2.0%,4.5%,-1.1%[59 µM],-16.8%
CC1CCC(NC(=O)c2ccc3c(c2)N(Cc2ccccc2F)C(=O)c2ccccc2S3(=O)=O)CC1 (stereo unspecified),/,/,-14.8%,29.9%,-5.4%[59 µM],-20.2%
COc1ccc2c(CNCc3cccs3)c(C(=O)O)n(Cc3ccccc3C)c2c1,/,/,-14.7%,30.2%,-19.2%[59 µM],-22.3%
CCOC(=O)N1CCN(S(=O)(=O)c2ccc(C(=O)Nc3nc4c(s3)CC(C)CC4)cc2)CC1 (stereo unspecified),20.7%,1.7%,-1.8%,11.4%,-8.2%,-15.7%
c1ccc2c(c1)ncn2CCCOc1ccc2c(c1)CCC2,3.7%,/,-7.9%,16.2%,-3.2%[59 µM],-32.6%
CCOc1ccc(N2C(=O)c3cccnc3C2=O)cc1,6.7%,-1.4%,56.2µM*,6.6%,-47.0%,?
Cc1ccc(NC2=NCC(=O)N2C2CCCC2)cc1C,14.1%,5.8%,-22.0%,42.7%,-44.4%,-9.1%
CC(=O)N1CC(O)CC1C(=O)O (stereo unspecified),5.6%,/,/,/,-3.1%[12.7 µM],/
CCN(C(=O)c1cc2c(s1)-c1c(C)cccc1OC2)c1ccccc1F,/,/,133.9%,209.8%,226.5%[59 µM],189.1%
O=S(=O)(NCCc1ccccc1)c1cccc2cccnc12,9.4%,/,14.4%,2.8%,50.1µM*,0.7%
N#Cc1cc(Sc2ccccn2)c(Sc2ccccn2)cc1C#N,-12.3%,12.7%,2.1%,14.2%,31.6µM*,-17.5%
CCCc1cc(=O)n2[nH]c(-c3cc(OC)c(OC)c(OC)c3)nc2n1,10.3%,-1.5%,7.8%,52.1%,44.7µM*,7.0%
O=C(NN1CCOCC1)c1cccc2ccccc12,9.2%,5.7%,-4.4%,1.6%,-10.4%,50.1µM*
NC(=O)C1O[C@@H](O)[C@H](O)[C@@H](O)[C@H]1O (stereo partly specified),15.5%,/,/,/,/,/
Cc1ccc(-n2c(-c3ccncc3)n[nH]c2=S)cc1,-6.4%,/,-2.1%,5.4%,8.91µM*,22.4µM*
